The text below walks through data of PubChem BioAssay (NCATS).

A short description of assay [1]: AP1 Signaling Pathway (AID 357). Also: % is scaled to controls: 0 for no effect and ±100 for the full control effect. The following applies: ME-180 AP-1-bla reporter, EGF-induced, beta-lactamase ratio, 5 h. The method, boiled down: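 ME-180 cells with beta-lactamase reporter under AP-1 response element, stimulated with EC50 EGF; compounds tested in titration series, 5 h at 37 °C. CCF4 substrate added 2.5 h at room temperature; 460/530 nm emission ratio gave %activity and AC50.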

Assay [2] deals with Cytochrome P450 1A2 (Homo sapiens) (UniProt P05177). Kind of assay: p450-cyp1a2 (AID 410; calls by dose curve; also: potency is read from the fitted curve at half-maximal effect;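 as to activity change, negative = inhibition: -100% = full effect of reference inhibitor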). The following applies: recombinant CYP1A2, luciferin-ME demethylation, luminescence; series mostly up to 25.6 µM. The method, boiled down: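 20nM CYP1A2 with 100uM Luciferin-ME (at Km) in 100mM KPO4; compound preincubated 10 min, NADPH regeneration added, 60 min at room temperature. Luciferin quantified by luminescence after detection reagent; normalized to 57 uM furafylline.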
Cytochrome P450 1A2 (Homo sapiens), sequence (P05177 whole entry, looked up): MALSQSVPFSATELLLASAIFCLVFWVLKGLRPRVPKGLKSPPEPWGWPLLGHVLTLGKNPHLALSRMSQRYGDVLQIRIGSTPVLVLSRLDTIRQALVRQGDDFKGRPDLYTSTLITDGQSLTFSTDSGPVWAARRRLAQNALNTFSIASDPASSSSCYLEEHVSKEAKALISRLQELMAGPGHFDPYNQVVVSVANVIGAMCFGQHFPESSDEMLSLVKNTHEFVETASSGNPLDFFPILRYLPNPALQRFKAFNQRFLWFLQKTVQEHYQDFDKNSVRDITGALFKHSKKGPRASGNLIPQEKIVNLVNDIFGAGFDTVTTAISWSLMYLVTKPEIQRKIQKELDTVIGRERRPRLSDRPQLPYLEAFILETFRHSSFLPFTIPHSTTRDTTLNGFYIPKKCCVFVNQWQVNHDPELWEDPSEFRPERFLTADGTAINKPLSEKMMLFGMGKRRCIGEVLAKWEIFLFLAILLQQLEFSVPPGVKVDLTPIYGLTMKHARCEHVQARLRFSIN

The nature of assay [3]: NFAT Signaling Pathway (AID 444).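 Also: carbachol stimulus at about its EC50 of 1 µM final; % is scaled to controls: 0 for no effect and ±100 for the full control effect.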 As to conditions: Jurkat NFAT-bla M1, carbachol, beta-lactamase ratio, 5 h. The method, boiled down: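 Read-out: CCF4 FRET ratio (460 nm/530 nm) after 1 h RT dye loading, used for %activity and AC50 from titration series. Cells: Jurkat NFAT-β-lactamase/M1 line, treated with compound plus 1 uM carbachol for 5 h, 37 °C.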
A short description of assay [4]: Stat Signaling Pathway (AID 446).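 Also: ME-180 cervical cancer cells given 40 pM IL-6 alongside compound; SIE-controlled beta-lactamase reporter measured as 460/530 nm FRET emission ratio; % is scaled to controls: 0 for no effect and ±100 for the full control effect.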 The following applies: ME-180 SIE beta-lactamase reporter, IL-6 stimulated, 5 h. The method, boiled down: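 Screening format detects activators and inhibitors alike: ME-180 SIE-bla cells stimulated at 40 pM IL-6 for 5 hrs with compound, then dual-emission beta-lactamase read at 405 nm excitation.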
Assay [5] deals with Glucocorticoid receptor (Homo sapiens) (UniProt P04150). The experiment in a line: GR-GFP Redistribution (AID 450;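 active = compounds whose dose series gives a full or clear partial fitted curve of increased nuclear translocation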; also: potency is read from the fitted curve at half-maximal effect). As to conditions: U2OS GR-GFP nuclear translocation, laser cytometry, 2 h.
Glucocorticoid receptor (Homo sapiens), sequence (P04150 whole entry, looked up, the tested form may be a part): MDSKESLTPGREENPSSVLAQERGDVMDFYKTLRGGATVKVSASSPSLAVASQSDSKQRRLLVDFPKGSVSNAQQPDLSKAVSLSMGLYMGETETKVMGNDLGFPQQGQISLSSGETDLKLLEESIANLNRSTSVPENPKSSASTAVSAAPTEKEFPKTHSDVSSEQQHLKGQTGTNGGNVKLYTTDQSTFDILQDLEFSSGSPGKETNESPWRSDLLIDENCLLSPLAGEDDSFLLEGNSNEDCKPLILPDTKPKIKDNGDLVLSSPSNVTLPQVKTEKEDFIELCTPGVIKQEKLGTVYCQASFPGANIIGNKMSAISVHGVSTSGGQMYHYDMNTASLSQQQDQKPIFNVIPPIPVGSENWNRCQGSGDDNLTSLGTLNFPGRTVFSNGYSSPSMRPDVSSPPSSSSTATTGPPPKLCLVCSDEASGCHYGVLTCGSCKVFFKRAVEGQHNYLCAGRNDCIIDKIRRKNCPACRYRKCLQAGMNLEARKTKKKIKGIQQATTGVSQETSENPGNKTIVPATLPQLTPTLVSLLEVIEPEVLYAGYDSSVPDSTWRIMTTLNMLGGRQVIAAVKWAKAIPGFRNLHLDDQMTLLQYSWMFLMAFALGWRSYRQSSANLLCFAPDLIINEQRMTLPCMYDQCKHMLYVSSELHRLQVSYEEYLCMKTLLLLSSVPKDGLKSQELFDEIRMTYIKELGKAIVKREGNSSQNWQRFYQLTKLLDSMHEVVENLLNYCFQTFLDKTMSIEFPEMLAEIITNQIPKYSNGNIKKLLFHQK
For assay [6] the target is unchanged. Kind of assay: GR-EFC Redistribution (AID 451; calls by dose curve; also: potency is read from the fitted curve at half-maximal effect). The following applies: CHO-K1 GR-EFC translocation, beta-gal luminescence, 2 h. The method, boiled down: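 Translocation of GR-ED fusion to nuclear EA restores b-gal, read by luminescence after 1 h room-temperature detection. Engineered CHO-K1 biosensor cells, 1,000/well, exposed 2 h at 37 C to titrations up to 46 uM final.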

For assay [7], the target named is Mitogen-activated protein kinase 10 (Mus musculus) (UniProt Q61831). Kind of assay: JNK3 AlphaScreen Assay (AID 530).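 Also: kinase came from lysate of stimulated human HepG2 cells; signal reports phosphorylation of biotinylated GST-cJun 1-79 at Ser73 with 10 µM ATP; % is scaled to controls: 0 for no effect and ±100 for the full control effect.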 The following applies: JNK3 lysate, c-Jun phosphorylation; series mostly up to 57.1 µM. The method, boiled down: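 Compound titrations were preincubated 15 minutes at room temperature with substrate, antibody and pre-activated JNK3-containing HepG2 lysate. Reactions were started with 10 uM ATP and stopped with EDTA-containing bead buffer for AlphaScreen detection.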

Assay [8] can be described thus: Cell Viability - BJ (AID 421; calls by dose curve;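 also: potency is read from the fitted curve at half-maximal effect; cells exposed to compound for 40 hours at 37 °C before readout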). As to conditions: BJ fibroblast viability, qHTS. The method, boiled down: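 Cytotoxicity in human BJ foreskin fibroblasts is scored as loss of cellular ATP after a 40-hour exposure, measured by luciferase luminescence. Controls are DMSO and 100 uM tamoxifen.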
For orientation: qHTS replaces the single test concentration by a dilution series.

Assay [9] is described as follows: Cell Viability - Jurkat (AID 426;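 active = dose-dependent loss of cell ATP signal giving a full or clear fitted curve, ranked by lower potency value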; also: potency is read from the fitted curve at half-maximal effect). As to conditions: qHTS. The method, boiled down:
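Jurkat (Clone E6-1) cells, 5000/well in complete medium, exposed to compounds for 40 hr at 37C; intracellular ATP measured by CellTiter-Glo luminescence after 20 min at room temperature. AC50 from Hill fits.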

Assay [10] is described as follows: Cell Viability - Hek293 (AID 427;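 active = compounds whose dose-response curve shows a full or clear partial loss of cell viability, called from curve shape rather than a numeric limit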;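 also: potency is read from the fitted curve at half-maximal effect; cells exposed to compound for 40 hours at 37 °C before reading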). The following applies: qHTS. The method, boiled down: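 qHTS, human embryonic kidney (adenovirus-transformed) cells; 40 hr cpd, 37 °C; CellTiter-Glo ATP luminescence. Norm: DMSO = 0, 100 uM tamoxifen = 100% inhibition. Hill-fit AC50.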
A short description of assay [11]: Cell Viability - HepG2 (AID 433; calls by dose curve;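 also: potency is read from the fitted curve at half-maximal effect; potency for ATP loss meaning cytotoxicity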). The following applies: qHTS. The method, boiled down:
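Cytotoxicity is scored as loss of intracellular ATP in HepG2 cells exposed to compounds for 40 h. Concentration-response curves, normalized to DMSO and 100 uM tamoxifen, give AC50 values.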

Assay [12] in a line: Cell Viability - MRC5 (AID 434; calls by dose curve;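 also: potency is read from the fitted curve at half-maximal effect; potency reflects cytotoxicity seen as loss of intracellular ATP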). As to conditions: MRC5 lung fibroblast viability, qHTS. The method, boiled down: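 qHTS cytotoxicity in human lung fibroblast MRC5 cells; 40 hr treatment, 37 °C; cellular ATP by luciferase luminescence; DMSO = 0%, 100 uM tamoxifen = 100% inhibition; Hill-fit AC50.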
Assay [13] in a line: Cell Viability - SK-N-SH (AID 435; calls by dose curve;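 also: potency is read from the fitted curve at half-maximal effect; compound exposure lasted 40 h at 37 °C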). As to conditions: SK-N-SH neuroblastoma cell viability qHTS. The method, boiled down: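 Cells seeded at 1500 per well and incubated 5 hr at 37 °C. Compound added, then 40 hr at 37 °C. CellTiter-Glo added, 20 min at room temperature, luminescence read.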
Assay [14] can be described thus: Cell Viability - NIH 3T3 (AID 541; active = well fitted curve in the direction sought with a large enough effect; an effect the other way counts as inactive or inconclusive;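 also: plate controls were DMSO alone for no effect and tamoxifen positive control for full effect; nearly all actives have a fitted effect of over 25% in size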). The following applies: NIH 3T3 cell viability, qHTS; activity change, negative = cytotoxicity: at 92.2 µM (top of the series). The method, boiled down:
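Mouse NIH 3T3 fibroblasts, 1000 cells/well, rested 5 hr at 37 °C, then exposed to compound for 40 hr at 37 °C in complete medium. Viability read as intracellular ATP by CellTiter-Glo luminescence; AC50 from Hill-equation fits of concentration-response data.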

A short description of assay [15]: Cell Viability - HUV-EC-C (AID 542; active = well fitted curve in the direction sought with a large enough effect; an effect the other way counts as inactive or inconclusive; also: % is scaled to controls: 0 for no effect and ±100 for the full control effect; nearly all actives have a fitted effect of over 35% in size). The following applies: HUV-EC-C endothelial cell viability, qHTS; series mostly up to 92.2 µM. The method, boiled down: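 HUV-EC-C human vascular endothelial cells, 1000/well, exposed to compound for 40 hr at 37 °C in complete medium. Intracellular ATP was read by CellTiter-Glo luminescence. AC50 came from Hill-equation fits of concentration-response data.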

A short description of assay [16]: Cell Viability - H-4-II-E (AID 543; active = well fitted curve in the direction sought with a large enough effect; an effect the other way counts as inactive or inconclusive; also: % is scaled to controls: 0 for no effect and ±100 for the full control effect; nearly all actives have a fitted effect of over 35% in size). The following applies: H-4-II-E rat hepatoma viability; series mostly up to 92.2 µM. The method, boiled down: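 Rat hepatoma H-4-II-E cells, 1500 per well, treated 40 h at 37 °C in complete medium. Cellular ATP read by CellTiter-Glo luminescence; AC50 from Hill fits of concentration-response.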
Assay [17] in a line: Cell Viability - SH-SY5Y (AID 544; active = well fitted curve in the direction sought with a large enough effect; an effect the other way counts as inactive or inconclusive;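 also: 0% = DMSO alone and -100% = 100 µM tamoxifen; nearly all actives have a fitted effect of over 55% in size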). As to conditions: SH-SY5Y neuroblastoma cell viability; series mostly up to 92.2 µM. The method, boiled down:
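SH-SY5Y human neuroblastoma cells (1500/well) incubated 5 h, then compound-treated 40 h at 37 °C in complete medium. Viability read as intracellular ATP by CellTiter-Glo luminescence after 20 min; AC50 from Hill-equation fits of qHTS concentration-response.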

The nature of assay [18]: Cell Viability - Renal Proximal Tubule (AID 545; active = well fitted curve in the direction sought with a large enough effect; an effect the other way counts as inactive or inconclusive;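 also: 0% = DMSO only and -100% = 100 µM tamoxifen; nearly all actives have a fitted effect of over 40% in size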). As to conditions: renal proximal tubule cells viability, primary cells of rat origin; series mostly up to 91.7 µM. The method, boiled down: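 Cytotoxicity is scored as a concentration-dependent drop in cellular ATP in primary rat renal proximal tubule cells exposed for 40 hr. AC50 derives from Hill modelling.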
Assay [19] is described as follows: Cell Viability - Mesenchymal (AID 546; active = well fitted curve in the direction sought with a large enough effect; an effect the other way counts as inactive or inconclusive;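 also: cells exposed to compound for 40 hours before reading; 0% = DMSO only and -100% = 100 µM tamoxifen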). As to conditions: mesenchymal cells viability, qHTS; series mostly up to 91.7 µM. The method, boiled down: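 AC50 values reflect the drop in intracellular ATP in a human kidney mesenchymal line derived from normal glomeruli. Treatment lasts 40 hr at 37 °C in complete medium, and the signal comes from CellTiter-Glo luminescence.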

Molecules are shown by their SMILES. A number with no mark means an inactive call. Results filed as inconclusive are left out. The source made the active and inactive calls. Unless noted, calls follow the shape of the dose curve; as a rule, active = well fitted curve in either direction with a large enough effect (not every such curve was filed as active); inconclusive = small, poorly fitted or top-dose-only effect, or another doubt; inactive = flat fitted curve, though single readings scatter.

Regarding `CCOc1ccc2ccccc2c1C(=O)N[C@@H]1C(=O)N2[C@@H]1SC(C)(C)[C@@H]2C(=O)O`, the activity change, negative = inhibition was 0.437% in [1] (at 17.2 µM (top of the series)) and 1.54% in [3] (at 17.2 µM (top of the series)). The Potency entry in assay [2] and in assay [7] was “inactive” throughout. Further, in [4] (at 17.2 µM (top of the series)), the activity, negative = inhibition was 2.51%. The Potency in assay [5] and in assay [6] was more than 20.6 µM in each case.
On to `COc1ccc2c(c1)C(=O)N(CCc1ccc(S(=O)(=O)NC(=O)NC3CCCCC3)cc1)C(=O)C2(C)C`, for which, in assay [1] (at 17.2 µM (top of the series)), the activity change, negative = inhibition is 12.1%. In addition, the Potency entry in [2] and in assay [7] was “inactive” in each case. The activity, negative = inhibition in assay [4] (at 17.2 µM (top of the series)) was -7.41%. The Potency in [5] and in assay [6] was more than 20.6 µM in each case.
For `Cc1cc2c(cc1S(N)(=O)=O)S(=O)(=O)CCC2`, the values for the activity change, negative = inhibition in assay [1] (at 17.2 µM (top of the series)) and in [3] (at 17.2 µM (top of the series)) were 4.34% and 1.69%, respectively. Besides, the Potency result in assay [2] and in assay [7] was “inactive” each time. Further, the activity, negative = inhibition in assay [4] (at 17.2 µM (top of the series)) was -10.1%. For the same molecule, the Potency in [5] and in assay [6] was more than 20.6 µM in each case.
Take `CC1=C(CC(=O)O)c2cc(F)ccc2/C1=C\c1ccc(S(C)(=O)=O)cc1`: the activity change, negative = inhibition in [1] (at 38 µM (top of the series)) was 11.6%; in assay [3] (at 38 µM (top of the series)) it was 13.8%. In [2], the Potency was 12.6 µM (active). Further, the activity, negative = inhibition in [4] (at 38 µM (top of the series)) is -25.4%. The Potency result in assay [7] was “inactive”.
With `CCCCOC(=O)c1ccc(O)cc1`, the activity change, negative = inhibition is -21.4% in assay [1] (at 17.2 µM (top of the series)) and -15% in [3] (at 17.2 µM (top of the series)). Moreover, the Potency in assay [2] is 0.0794 µM (active); in [8], more than 92 µM; in assay [9] it was more than 92 µM; in assay [10], more than 92 µM; in assay [11], more than 92 µM; in assay [12], more than 92 µM. Moreover, the Potency in assay [13] was more than 92 µM; in assay [5], more than 20.6 µM; in [6], more than 20.6 µM. For the same molecule, in assay [4] (at 17.2 µM (top of the series)), the activity, negative = inhibition was -9.98%. Further, the Potency entry in assay [7], in assay [14], in assay [15], in [16], in [17] and in [18] was “inactive” each time. For the same molecule, the molecule was classed as inactive in assay [19].
Consider `CC(=O)c1ccc2c(c1)N(CCCN(C)C)c1ccccc1S2`, for which the activity change, negative = inhibition in assay [1] (at 17.2 µM (top of the series)) is 24.3%. In addition, the results for the Potency in assay [2], in [5] and in assay [6] were 1.58 µM (active), more than 20.6 µM and more than 20.6 µM, respectively. The activity, negative = inhibition in assay [4] (at 17.2 µM (top of the series)) was -0.766%. The Potency result in [7] is “inactive”.
